According to the supplement of paper PMC8975748:
Structures can show the parent of a compound that is named as a salt. ± gives the standard deviation of the averaged measurements.

What was measured:
[1] = tested on: Saccharomyces cerevisiae BY4741 SeMeCo community; assay: mean cell size (pixel area) (pixels); higher = larger cells; conditions: 10 µM; 24 h; SM minimal medium
In short: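 Mean cell pixel area per well was measured in a four-plasmid fluorescent community of Saccharomyces cerevisiae BY4741, where every plasmid complements one auxotrophy and carries a fluorescent marker. Cells from an overnight preculture at OD600 = 1.0 were diluted to OD600 = 0.3 and dispensed at 70 µl into 384-well plates acoustically predosed with drug to a final 10 µM in SM medium. Incubation lasted 24 h, followed by paraformaldehyde fixation, automated confocal imaging and analysis in Harmony. Reported figures are averaged over 3 replicates. Same SeMeCo high-content imaging drug screen: Selleck FDA-approved drugs at 10 µM, 24 h in SM medium, 384-well plates, 3 replicates.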

[2] = tested on: Saccharomyces cerevisiae BY4741 SeMeCo community; assay: z-score of subpopulation abundance vs DMSO median, subpopulation auxotrophic for M; higher = larger share of this subpopulation than in DMSO controls; conditions: 10 µM; 24 h; SM minimal medium; subpopulation (auxotrophy): M
In short: (§1)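 Subpopulation abundance was reported as a z-score against the median of vehicle wells. The Saccharomyces cerevisiae BY4741 community, carrying four plasmids that each restored one auxotrophy and encoded a distinct fluorescent protein, was grown 24 h in minimal SM medium in 384-well plates holding library drugs at 10 µM final. Cells were paraformaldehyde-fixed and imaged by automated confocal microscopy, with single-auxotroph fluorescent strains used for thresholds and autofluorescence correction.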

[3] = tested on: Saccharomyces cerevisiae BY4741 SeMeCo community; assay: z-score of subpopulation abundance vs DMSO median, subpopulation auxotrophic for H; higher = larger share of this subpopulation than in DMSO controls; conditions: 10 µM; 24 h; SM minimal medium; subpopulation (auxotrophy): H
In short: as §1

[4] = tested on: Saccharomyces cerevisiae BY4741 SeMeCo community; assay: z-score of subpopulation abundance vs DMSO median, subpopulation auxotrophic for LU; higher = larger share of this subpopulation than in DMSO controls; conditions: 10 µM; 24 h; SM minimal medium; subpopulation (auxotrophy): LU
In short: as §1

[5] = tested on: Saccharomyces cerevisiae BY4741 SeMeCo community; assay: z-score of subpopulation abundance vs DMSO median, subpopulation auxotrophic for HM; higher = larger share of this subpopulation than in DMSO controls; conditions: 10 µM; 24 h; SM minimal medium; subpopulation (auxotrophy): HM
In short: as §1

[6] = tested on: Saccharomyces cerevisiae BY4741 SeMeCo community; assay: z-score of subpopulation abundance vs DMSO median, subpopulation auxotrophic for UM; higher = larger share of this subpopulation than in DMSO controls; conditions: 10 µM; 24 h; SM minimal medium; subpopulation (auxotrophy): UM
In short: as §1

[7] = tested on: Saccharomyces cerevisiae BY4741 SeMeCo community; assay: z-score of subpopulation abundance vs DMSO median, subpopulation auxotrophic for HL; higher = larger share of this subpopulation than in DMSO controls; conditions: 10 µM; 24 h; SM minimal medium; subpopulation (auxotrophy): HL
In short: as §1

[8] = tested on: Saccharomyces cerevisiae BY4741 SeMeCo community; assay: z-score of subpopulation abundance vs DMSO median, subpopulation auxotrophic for HLU; higher = larger share of this subpopulation than in DMSO controls; conditions: 10 µM; 24 h; SM minimal medium; subpopulation (auxotrophy): HLU
In short: as §1

[9] = tested on: Saccharomyces cerevisiae BY4741 SeMeCo community; assay: z-score of subpopulation abundance vs DMSO median, subpopulation auxotrophic for HLM; higher = larger share of this subpopulation than in DMSO controls; conditions: 10 µM; 24 h; SM minimal medium; subpopulation (auxotrophy): HLM
In short: as §1

[10] = tested on: Saccharomyces cerevisiae BY4741 SeMeCo community; assay: z-score of subpopulation abundance vs DMSO median, subpopulation auxotrophic for HUM; higher = larger share of this subpopulation than in DMSO controls; conditions: 10 µM; 24 h; SM minimal medium; subpopulation (auxotrophy): HUM
In short: as §1

[11] = tested on: Saccharomyces cerevisiae BY4741 SeMeCo community; assay: z-score of subpopulation abundance vs DMSO median, subpopulation auxotrophic for LUM; higher = larger share of this subpopulation than in DMSO controls; conditions: 10 µM; 24 h; SM minimal medium; subpopulation (auxotrophy): LUM
In short: as §1

[12] = tested on: Saccharomyces cerevisiae BY4741 SeMeCo community; assay: z-score of subpopulation abundance vs DMSO median, subpopulation auxotrophic for HLUM; higher = larger share of this subpopulation than in DMSO controls; conditions: 10 µM; 24 h; SM minimal medium; subpopulation (auxotrophy): HLUM
In short: as §1

[13] = tested on: Saccharomyces cerevisiae BY4741 SeMeCo community; assay: z-score of subpopulation abundance vs DMSO median, subpopulation auxotrophic for U; higher = larger share of this subpopulation than in DMSO controls; conditions: 10 µM; 24 h; SM minimal medium; subpopulation (auxotrophy): U
In short: as §1

[14] = tested on: Saccharomyces cerevisiae BY4741 SeMeCo community; assay: z-score of subpopulation abundance vs DMSO median, subpopulation auxotrophic for LM; higher = larger share of this subpopulation than in DMSO controls; conditions: 10 µM; 24 h; SM minimal medium; subpopulation (auxotrophy): LM
In short: as §1

[15] = tested on: Saccharomyces cerevisiae BY4741 SeMeCo community; assay: z-score of subpopulation abundance vs DMSO median, subpopulation auxotrophic for HU; higher = larger share of this subpopulation than in DMSO controls; conditions: 10 µM; 24 h; SM minimal medium; subpopulation (auxotrophy): HU
In short: as §1

[16] = tested on: Saccharomyces cerevisiae BY4741 SeMeCo community; assay: z-score of prototroph abundance vs DMSO median; higher = larger share of this subpopulation than in DMSO controls; conditions: 10 µM; 24 h; SM minimal medium; subpopulation (auxotrophy): Prototroph
In short: as §1

Row | Compound | mean cell size [1] | z-score of subpopulation abundance [2] | z-score of subpopulation abundance [3] | z-score of subpopulation abundance [4] | z-score of subpopulation abundance [5] | z-score of subpopulation abundance [6] | z-score of subpopulation abundance [7] | z-score of subpopulation abundance [8] | z-score of subpopulation abundance [9] | z-score of subpopulation abundance [10] | z-score of subpopulation abundance [11] | z-score of subpopulation abundance [12] | z-score of subpopulation abundance [13] | z-score of subpopulation abundance [14] | z-score of subpopulation abundance [15] | z-score of prototroph abundance [16]
1 | OCc1ccc(Cl)cc1Cl [2,4-dichlorobenzyl alcohol] | 12.32 ± 0.052 | -0.73 | 0 | 1.19 | -0.64 | -0.17 | 0.12 | 0.04 | 0.03 | -0.47 | -0.03 | 0.69 |  |  |  | 
2 | CN(C)[C@@H](CCOc1cccc2ccccc12)c1ccccc1 [Dapoxetine HCl] |  | -0.23 | -0.41 | 0.55 | -0.39 | -0.35 | 0.57 | 1.25 | -0.47 | -0.28 | 0.92 | -0.01 | -0.41 | 0.47 | -0.49 | 
3 | CC(c1cc2ccccc2s1)N(O)C(N)=O (stereo not drawn) [Zileuton] | 12.6 ± 0.19 | 0.27 |  | 0.65 | -0.32 | 0.34 | -0.17 | 0.44 | 0.43 | -0.33 | 0.12 | 0 | 0.31 | 0.16 |  | 0.05
4 | OC(c1cc(C(F)(F)F)nc2c(C(F)(F)F)cccc12)C1CCCCN1 (stereo not drawn) [Mefloquine HCl] | 12.3 ± 0.37 | -0.32 | -0.01 | 1.02 | 0.44 | 0.92 | 0.36 | 0.29 | 0 | 0.3 | 0.86 | 0.33 | 0.95 | 0.3 | -0.36 | 
5 | CN1CC2c3ccccc3Oc3ccc(Cl)cc3C2C1 (stereo not drawn) [Asenapine maleate] | 12.34 ± 0.11 | -0.45 |  | 0.61 |  | -0.2 | 0.5 | 0.37 | -0.53 | 0.01 | 0.42 | 0.32 |  | 0.5 |  | 0.14
6 | C=CC1=C(C(=O)O)N2C(=O)[C@@H](NC(=O)/C(=N\OCC(=O)O)c3csc(N)n3)[C@H]2SC1 [Cefixime] | 12.52 ± 0.039 | -0.61 | -0.5 | -0.02 | -0.97 | -0.25 | -0.16 | -0.72 | -0.25 | -0.75 |  | -0.73 | 0.43 | -0.13 | 0.1 | 0.71
7 | COc1ccc([C@@H]2Sc3ccccc3N(CCN(C)C)C(=O)[C@@H]2OC(C)=O)cc1 [Diltiazem HCl] |  | -0.12 |  | -0.4 | -0.74 | -0.21 |  | 0.03 | -0.37 | -0.36 | -0.24 | -0.3 | -0.19 |  | -0.1 | 0.76
8 | CC(=O)O[C@H]1C[C@@H]2CC[C@@H]3[C@H](CC[C@@]4(C)[C@H]3C[C@H]([N+]3(C)CCCCC3)[C@@H]4OC(C)=O)[C@@]2(C)C[C@@H]1N1CCCCC1 [Vecuronium Bromide] |  | -0.47 | -0.09 | 0 | -0.57 | -0.59 | -0.24 | -0.64 | -0.5 | 0.09 | -0.05 |  | -0.48 |  | -0.65 | 0.67
9 | CC(C(=O)O)c1ccc2c(c1)[nH]c1ccc(Cl)cc12 (stereo not drawn) [Carprofen] |  | -2.06 | 3.31 | -3.11 | -2.19 | -4.96 | 1.64 | -0.81 | 0.84 | -2.82 | -1.52 | 0.18 |  | -1.27 | -2.04 | 3.42
10 | CCC(=O)Oc1ccc2c(c1)CCC1C2CCC2(C)C(OC(=O)CC)CCC12 (stereo not drawn) [Estradiol dipropionate(17-Beta-Estradiol-3,17-Dipropionate)] |  | 0.21 | -1.21 | -0.67 | -0.18 | 0.34 | -0.96 | -0.61 | -0.83 | -0.16 | -0.6 | -1.07 | 0.61 | -0.31 | 0.2 | 0.27
11 | C=C1CCN([C@H](C)[C@](O)(Cn2cncn2)c2ccc(F)cc2F)CC1 [Efinaconazole] |  | 2.69 | 11.9 | -1.98 | 3.94 | 16.2 | 11.6 | 3 | 10.7 | 7.05 | 7.49 | 20.3 | -0.68 | 2.18 |  | -9.55
12 | CCN1CCCC1CNC(=O)c1cc(S(=O)(=O)CC)c(N)cc1OC (stereo not drawn) [Amisulpride] | 12.4 ± 0.13 | 0.12 | 0.19 | 0.33 | -1.17 | 0.04 | -0.73 | -0.63 | -0.87 | -0.03 | -0.21 | -0.8 |  | -0.1 | 0.3 | 0.14
13 | CN(C)CCCN1c2ccccc2CCc2ccc(Cl)cc21 [Clomipramine HCl] | 12.55 ± 0.052 | 0.54 |  | 0.32 |  | 0.93 | -0.45 | -0.16 | 0.29 | 1.2 | 1.56 |  | 1.4 | -0.41 | 0.31 | -0.93
14 | Cc1ccc(C(=O)C(C)CN2CCCCC2)cc1 (stereo not drawn) [Tolperisone HCl] | 12.6 ± 0.14 | 0.72 | -0.79 | -0.75 | -0.34 | -0.03 | -0.34 | -0.71 | -0.48 | -0.56 | -0.71 |  | -0.15 | -0.14 | -0.2 | 1.01
